# Data reported in PubChem BioAssay AID1159580 (chemical genetic matrix, 2015).
# The whole screen tested about 5,500 compounds, of which about 2,000 (36%) were called active. Another 18% or so got no clear call; they are omitted. The list shows a part of the results. A number with no mark means an inactive call. Cut-off read from the data, not from the text of the source: active = normalized growth mostly below about 0.91 (no sharp cut-off); inconclusive = no clear call, values can overlap the other calls; inactive = mostly above about 0.92.
# Assay: chemical genetic growth profiling, strain panel (AID 1159580);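 note: tested at 20 µM; growth read once vehicle control cultures reached saturation at 30 °C; 1 = growth at the plate median or of vehicle wells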
# Details: growth OD
# [1] = S. cerevisiae deletion strains, locus YAL013W, strain DEP1, stronger effect = lower value
# [2] = S. cerevisiae deletion strains, locus YBR229C, strain ROT2, stronger effect = lower value
# [3] = S. cerevisiae deletion strains, locus YDL101C, strain DUN1, stronger effect = lower value
# [4] = S. cerevisiae deletion strains, locus YDL134C, strain PPH21, stronger effect = lower value
# [5] = S. cerevisiae deletion strains, locus YDR150W, strain NUM1, stronger effect = lower value
# [6] = S. cerevisiae deletion strains, locus YEL061C, strain CIN8, stronger effect = lower value
# [7] = S. cerevisiae deletion strains, locus YGR078C, strain PAC10, stronger effect = lower value
# [8] = S. cerevisiae deletion strains, locus YHR030C, strain SLT2, stronger effect = lower value
# [9] = S. cerevisiae deletion strains, locus YHR087W, strain rtc3, stronger effect = lower value
# [10] = S. cerevisiae deletion strains, locus YJL187C, strain SWE1, stronger effect = lower value
# [11] = S. cerevisiae deletion strains, locus YJR043C, strain POL32, stronger effect = lower value
# [12] = S. cerevisiae deletion strains, locus YJR075W, strain HOC1, stronger effect = lower value
# [13] = S. cerevisiae deletion strains, locus YKL190W, strain CNB1, stronger effect = lower value
# [14] = S. cerevisiae deletion strains, locus YLR039C, strain RIC1, stronger effect = lower value
# [15] = S. cerevisiae deletion strains, locus YLR058C, strain SHM2 (second series), stronger effect = lower value
# [16] = S. cerevisiae deletion strains, locus YLR085C, strain ARP6, stronger effect = lower value
# [17] = S. cerevisiae deletion strains, locus YLR262C, strain YPT6, stronger effect = lower value
# [18] = S. cerevisiae deletion strains, locus YML094W, strain GIM5, stronger effect = lower value
# [19] = S. cerevisiae deletion strains, locus YMR219W, strain ESC1, stronger effect = lower value
# [20] = S. cerevisiae deletion strains, locus YMR263W, strain SAP30, stronger effect = lower value
# [21] = S. cerevisiae deletion strains, locus YMR307W, strain GAS1, stronger effect = lower value
# [22] = S. cerevisiae deletion strains, locus YNL153C, strain GIM3, stronger effect = lower value
# [23] = S. cerevisiae deletion strains, locus YNL298W, strain CLA4 (second series), stronger effect = lower value
# [24] = S. cerevisiae deletion strains, locus YNL322C, strain KRE1, stronger effect = lower value
# [25] = S. cerevisiae deletion strains, locus YNR030W, strain Alg12, stronger effect = lower value
# [26] = S. cerevisiae deletion strains, locus YPL055C, strain LGE1, stronger effect = lower value
# [27] = S. cerevisiae deletion strains, locus YPL241C, strain CIN2, stronger effect = lower value
# [28] = S. cerevisiae deletion strains, locus YPR135W, strain CTF4, stronger effect = lower value
# [29] = S. cerevisiae deletion strains, locus YCL061C, strain MRC1, stronger effect = lower value
# [30] = S. cerevisiae deletion strains, locus YOL006C, strain TOP1, stronger effect = lower value
# [31] = S. cerevisiae deletion strains, locus YGR229C, strain SMI1, stronger effect = lower value
# [32] = S. cerevisiae strains, strain wild type, stronger effect = lower value
smiles,measurement,setting,value
O=[N+]([O-])c1cnc2ccccn12,normalized growth,[1],1.02
same,normalized growth,[2],1.01
same,normalized growth,[3],1
same,normalized growth,[4],1.03
same,normalized growth,[5],0.964
same,normalized growth,[6],1
same,normalized growth,[7],1.01
same,normalized growth,[8],1.08
same,normalized growth,[9],1.01
same,normalized growth,[10],0.992
same,normalized growth,[11],1.02
same,normalized growth,[12],1.03
same,normalized growth,[13],1.02
same,normalized growth,[14],1.05
same,normalized growth,[15],1.01
same,normalized growth,[16],1.01
same,normalized growth,[17],1.09
same,normalized growth,[18],0.995
same,normalized growth,[19],1.01
same,normalized growth,[20],1.02
same,normalized growth,[21],1.1
same,normalized growth,[22],1.03
same,normalized growth,[23],1.08
same,normalized growth,[24],1.02
same,normalized growth,[25],1.02
same,normalized growth,[26],1.02
same,normalized growth,[27],1.02
same,normalized growth,[28],1.11
c1ccc(-c2ncc3ccccn23)cc1,normalized growth,[1],1.01
same,normalized growth,[2],0.988
same,normalized growth,[29],0.985
same,normalized growth,[3],0.975
same,normalized growth,[4],0.967
same,normalized growth,[5],0.974
same,normalized growth,[6],0.989
same,normalized growth,[7],0.998
same,normalized growth,[8],0.843
same,normalized growth,[9],0.999
same,normalized growth,[11],0.99
same,normalized growth,[12],1.03
same,normalized growth,[13],0.996
same,normalized growth,[14],0.786 (active)
same,normalized growth,[15],0.991
same,normalized growth,[16],0.9
same,normalized growth,[17],0.926
same,normalized growth,[18],0.936
same,normalized growth,[19],1.01
same,normalized growth,[20],0.971
same,normalized growth,[21],0.711
same,normalized growth,[22],0.979
same,normalized growth,[23],0.95
same,normalized growth,[24],1.01
same,normalized growth,[25],0.981
same,normalized growth,[30],0.461 (active)
same,normalized growth,[26],1.03
same,normalized growth,[27],0.928
same,normalized growth,[28],0.753
CC(=O)OCC(=O)[C@@]1(O)CCC2C3CCC4=CC(=O)C=C[C@]4(C)[C@@]3(Cl)[C@@H](Cl)C[C@@]21C (some centres not stated),normalized growth,[8],0.991
same,normalized growth,"S. cerevisiae deletion strains, locus YHR079C, strain IRE1, stronger effect = lower value",0.991
same,normalized growth,"S. cerevisiae deletion strains, locus YJL095W, strain BCK1, stronger effect = lower value",0.968
same,normalized growth,"S. cerevisiae deletion strains, locus YJR066W, strain TOR1, stronger effect = lower value",0.923
same,normalized growth,"S. cerevisiae deletion strains, locus YLR113W, strain HOG1, stronger effect = lower value",1.06
same,normalized growth,"S. cerevisiae deletion strains, locus YNL183C, strain NPR1, stronger effect = lower value",0.916
same,normalized growth,"S. cerevisiae deletion strains, locus YOR231W, strain MKK1, stronger effect = lower value",0.952
same,normalized growth,"S. cerevisiae deletion strains, locus YPL256C, strain CLN2, stronger effect = lower value",0.99
Cc1nnsc1C(=O)O/N=C1/CCSc2ccc(F)cc21,normalized growth,[1],0.975
same,normalized growth,[2],0.969
same,normalized growth,[29],0.994
same,normalized growth,[3],0.967
same,normalized growth,[4],0.982
same,normalized growth,[5],0.973
same,normalized growth,[6],0.943
same,normalized growth,[7],0.973
same,normalized growth,[31],0.983
same,normalized growth,[8],0.775
same,normalized growth,[9],0.966
same,normalized growth,[10],0.996
same,normalized growth,[11],0.984
same,normalized growth,[12],0.994
same,normalized growth,[13],0.98
same,normalized growth,[14],0.848
same,normalized growth,[15],0.985
same,normalized growth,[16],0.856
same,normalized growth,[17],0.878
same,normalized growth,[18],0.932
same,normalized growth,[19],0.988
same,normalized growth,[20],0.989
same,normalized growth,"S. cerevisiae deletion strains, locus YNL128W, strain TEP1, stronger effect = lower value",1
same,normalized growth,[22],0.971
same,normalized growth,[23],0.973
same,normalized growth,[24],0.979
same,normalized growth,[25],0.945
same,normalized growth,[30],0.981
same,normalized growth,[26],0.956
same,normalized growth,[27],0.997
same,normalized growth,[28],0.874
same,normalized growth,[32],0.978
CN(C)/C=C1\CSc2ccc(F)cc2C1=O,normalized growth,[1],0.909 (active)
same,normalized growth,[2],0.719 (active)
same,normalized growth,[29],0.812 (active)
same,normalized growth,[3],0.291 (active)
same,normalized growth,[4],0.119 (active)
same,normalized growth,[5],0.885
same,normalized growth,[6],0.613 (active)
same,normalized growth,[7],0.787 (active)
same,normalized growth,[31],0.861 (active)
same,normalized growth,[8],0.102 (active)
same,normalized growth,[9],0.753 (active)
same,normalized growth,[11],0.908 (active)
same,normalized growth,[12],0.74 (active)
same,normalized growth,[13],0.0876 (active)
same,normalized growth,[14],0.429 (active)
same,normalized growth,[15],1.01
same,normalized growth,[16],0.154 (active)
same,normalized growth,[17],0.517 (active)
same,normalized growth,[18],0.658 (active)
same,normalized growth,[19],0.821 (active)
same,normalized growth,[20],0.903 (active)
same,normalized growth,[21],0.291 (active)
same,normalized growth,[22],0.852 (active)
same,normalized growth,[23],0.415 (active)
same,normalized growth,[24],0.995
same,normalized growth,[25],0.119 (active)
same,normalized growth,[26],0.787 (active)
same,normalized growth,[27],0.103 (active)
same,normalized growth,[28],0.303 (active)
same,normalized growth,[32],0.491 (active)
